Laboratory results as given in PubChem BioAssay (NCI).
About 79,000 compounds went through this panel and 15% of them were active in at least one assay; those are over-represented in the sample as a whole. The source made the active and inactive calls. No stated cut-off is given here; in the data, active means growth inhibition above about 70%; inactive means the rest.

Experiment: NCI Yeast Anticancer Drug Screen. Data for the bub3 strain (AID 167)
Conditions: S. cerevisiae bub3 mutant strain, at 50.0 µM, active compounds read high
Procedure: Growth inhibition of yeast strains with defined genetic alterations is measured as a screen for potential anti-cancer activity. Selected strains with alterations in DNA damage repair or cell cycle control were exposed to compounds and growth inhibition was measured relative to vehicle treated controls. The strain used in this assay is bub3

Q: For `O=[N+]([O-])c1ccc(/C=N\NC(=S)Nc2ccc3cn[nH]c3c2)cc1`, which growth inhibition is on record?
A: 17.4% (inactive)

Q: Which growth inhibition does the source give for `CCCCCCNCc1cc(CNCCCCCC)c(O)c(CNCCCCCC)c1` here?
A: 1.4% (inactive)

Q: Which growth inhibition does the source give for `CCOCCC(C)(OCC)OCC` here?
A: -3.65% (inactive)

Q: Which growth inhibition does the source give for `O=C(O)c1cccc(SS(=O)(=O)c2cccc(C(=O)O)c2)c1` here?
A: 7.5% (inactive)

Q: With `C[N+](C)(C)C/C=C/C[N+](C)(C)C` as the molecule, how does the growth inhibition read?
A: 0.85% (inactive)

Q: Which growth inhibition does the source give for `CCCCCCCCCCCCCCNC(=O)C(C)O` (stereo not given) here?
A: 11.3% (inactive)

Q: For `CN1C(=O)c2ccccc2NC(=O)C12O[C@@H]2c1cccc(O)c1` (stereo not given in full), which growth inhibition is on record?
A: 6.9% (inactive)

Q: Which growth inhibition does the source give for `N#CC1=CN(Cc2ccccc2)C(c2ccccc2)C=C1` (stereo not given) here?
A: 35.9% (inactive)

Q: With `[O-][N+]1=C(c2ccccc2)C(c2ccccc2)C(c2ccccc2)O1` (stereo not given) as the molecule, how does the growth inhibition read?
A: -19.1% (inactive)

Q: Which growth inhibition does the source give for `OCC(O)C(O)C(O)C(Sc1ccccc1)Sc1ccccc1` (stereo not given) here?
A: -7.25% (inactive)

Q: With `CCSc1cc(=O)n(C)c(=O)n1C` as the molecule, how does the growth inhibition read?
A: 5.25% (inactive)

Q: Which growth inhibition does the source give for `COc1ccc(Cl)cc1NC(=O)Oc1cc2ccccc2cc1C(=O)Nc1ccccc1` here?
A: -3.25% (inactive)

Q: For `COc1cc(C)n2nnnc2n1`, which growth inhibition is on record?
A: 1.3% (inactive)

Q: With `Cc1cc(C)c(OCC(O)CO)c(C)c1` (stereo not given) as the molecule, how does the growth inhibition read?
A: 5.9% (inactive)

Q: For `CC(=O)/C(N=Nc1ccc(S(=O)(=O)c2ccc(N=N/C(C(C)=O)=C(/C)O)cc2)cc1)=C(\C)O`, which growth inhibition is on record?
A: -20.6% (inactive)

Q: For `CC(=O)c1c(O)cccc1O`, which growth inhibition is on record?
A: 8.7% (inactive)

Q: Which growth inhibition does the source give for `COc1ccc(C(C)=O)c(O)c1OC` here?
A: -3.1% (inactive)

Q: With `CC1OC(OC2C(CO)OC(O[C@H]3CC[C@@]4(C)C(=CC[C@H]5[C@@H]6C[C@@H]7O[C@]8(CC[C@@H](C)CN8)[C@@H](C)[C@@H]7[C@@]6(C)CC[C@@H]54)C3)C(O)C2O)C(O)C(O)C1O` (stereo not given in full) as the molecule, how does the growth inhibition read?
A: 6.1% (inactive)

Q: For `CNC(=O)OCc1c(COC(=O)NC)c(-c2ccc(SC)cc2)n(C)c1C`, which growth inhibition is on record?
A: 2.6% (inactive)

Q: For `CC(=O)NCc1cc([N+](=O)[O-])ccc1O`, which growth inhibition is on record?
A: -3.55% (inactive)

Q: With `CC1=C(OCCCl)C2CC1C1C(=O)N(c3ccccc3)C(=O)C21` (stereo not given) as the molecule, how does the growth inhibition read?
A: -4.9% (inactive)

Q: With `CCOC(=O)c1n[nH]c(=S)[nH]c1=O` as the molecule, how does the growth inhibition read?
A: 11.7% (inactive)

Q: Which growth inhibition does the source give for `COc1ccc(NC(=O)C(=O)NNC(=O)c2sc(NNC(C)=O)nc2C)c([N+](=O)[O-])c1` here?
A: 20.6% (inactive)

Q: With `NCCSSC/C=C\CSSCCN` as the molecule, how does the growth inhibition read?
A: -15.8% (inactive)

Q: With `CCOC(=O)CCC(NC(=O)c1ccc([N+](=O)[O-])cc1)C(=O)OCC` (stereo not given) as the molecule, how does the growth inhibition read?
A: 7.7% (inactive)

Q: With `Cc1cccc(Cl)c1NC(=O)N(C)c1ccccc1` as the molecule, how does the growth inhibition read?
A: 23.9% (inactive)

Q: With `O=C(CBr)Nc1ccccc1[N+](=O)[O-]` as the molecule, how does the growth inhibition read?
A: 6.05% (inactive)

Q: Which growth inhibition does the source give for `O=C(COc1ccccc1Cl)N1N=C(c2ccccc2)CC1(O)c1ccccc1` (stereo not given) here?
A: 19.6% (inactive)

Q: Which growth inhibition does the source give for `CCOC(=O)C1=C(C)NC(C)=C(C(=O)OCC)C1` here?
A: 31.1% (inactive)

Q: With `Cc1ccc(S(=O)(=O)Nn2c(-c3ccccc3)c(C#N)c(-c3ccc([N+](=O)[O-])cc3)c(C#N)c2=O)cc1` as the molecule, how does the growth inhibition read?
A: 20.1% (inactive)

Q: Which growth inhibition does the source give for `C=C1CC(C)(Cn2cnc3c(N)ncnc32)OC1=O` (stereo not given) here?
A: 16.7% (inactive)

Q: Which growth inhibition does the source give for `CSc1nc(C)cc(N(C)c2ccccc2)n1` here?
A: -18.2% (inactive)

Q: For `CN(CCN(C)C(=O)CCOS(C)(=O)=O)C(=O)CCOS(C)(=O)=O`, which growth inhibition is on record?
A: -25.6% (inactive)

Q: For `CCC(CO)Nc1nc2c(Cl)cc(Cl)cc2c2ccccc12` (stereo not given), which growth inhibition is on record?
A: 12% (inactive)

Q: Which growth inhibition does the source give for `Cc1ccc2nc(C)cc(N=[N+]=[N-])c2c1` here?
A: -2.2% (inactive)

Q: With `COC(=O)C1CSCN1` (stereo not given) as the molecule, how does the growth inhibition read?
A: -3.5% (inactive)

Q: With `CCOC(=O)C12CCCC1(O)N(NC(=O)OC(C)(C)C)C(C)=C2C(=O)OC` (stereo not given) as the molecule, how does the growth inhibition read?
A: 0.35% (inactive)

Q: For `O=c1[nH]c2ccccc2nc1/C=C(\O)c1ccc([N+](=O)[O-])cc1`, which growth inhibition is on record?
A: -22.4% (inactive)

Q: Which growth inhibition does the source give for `CCOCC/C(=N\Nc1ccc([N+](=O)[O-])cc1[N+](=O)[O-])c1ccccc1` here?
A: 30% (inactive)

Q: With `Cc1ccc(N2C(=O)CC3(CCCC3)C2=O)cc1Cl` as the molecule, how does the growth inhibition read?
A: 5% (inactive)
